# Assay outcomes deposited in PubChem BioAssay by National Center for Advancing Translational Sciences (NCATS).
# Rows were chosen to be rich in hits. Some 2.4% of all compounds tested hit in one or more screens of this group.
# D2 ag-1: agonists of human D2 dopamine receptor (beta-arrestin); activation, % (concentration not given with the values); actives 0.084% (n = 360,000); DiscoveRx PathHunter D2 beta-arrestin, luminescence, 90 min; 100% = 57 uM dopamine signal; AID 624465; P14416; in the data active = activation above about 40%; inconclusive = between about 15% and that limit
# Target sequence (P14416 whole entry, looked up): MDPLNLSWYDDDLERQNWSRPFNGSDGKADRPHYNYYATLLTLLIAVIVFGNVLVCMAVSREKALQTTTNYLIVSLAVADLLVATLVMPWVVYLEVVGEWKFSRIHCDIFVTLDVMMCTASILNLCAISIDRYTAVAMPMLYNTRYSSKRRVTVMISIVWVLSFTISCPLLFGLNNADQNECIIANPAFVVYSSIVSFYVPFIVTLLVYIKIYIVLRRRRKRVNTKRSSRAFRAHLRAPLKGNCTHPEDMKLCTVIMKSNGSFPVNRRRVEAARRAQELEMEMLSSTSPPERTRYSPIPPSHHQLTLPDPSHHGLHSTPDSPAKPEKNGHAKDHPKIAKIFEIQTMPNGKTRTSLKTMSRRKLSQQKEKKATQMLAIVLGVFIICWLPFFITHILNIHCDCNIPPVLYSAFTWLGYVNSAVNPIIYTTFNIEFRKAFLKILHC
#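 DiscoveRx PathHunter D2 beta-arrestin cells (2,100/well) attached overnight, then compound-stimulated 90 min at 37 C in HBSS/10 mM HEPES/0.1% Tween-20 buffer; beta-galactosidase complementation read by luminescence after 1 h at ambient temperature. Dopamine 57 uM final (EC100) as control.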
# D2 PAM-1: human D2 receptor positive allosteric modulation; P14416; DiscoveRx D2 beta-arrestin cells, luminescence, 90 min; 100% = 57 uM dopamine signal; potentiation, % (test concentration not listed); actives 0.23% (n = 360,000); AID 624464; in the data active = potentiation above about 50%; inconclusive = mostly about 30% to 49%
#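 PathHunter D2 cells, attached overnight at 37 deg C, received compound in DMSO plus dopamine at EC20 (50 nM final) for 90 min at 37 deg C. Beta-arrestin recruitment was read as luminescence after 1 h with detection reagent at ambient temperature.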
# D2 ag-2: activates the human D2 dopamine receptor; actives 0.53% (n = 340,000); activation, % at 2 µM; P14416; HEK293 T-REx D2 cells, calcium flux agonist mode;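 active = activation over 3 SD above normal in the single-dose calcium agonist read, cut at about 30% in these data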; note: 0% is about no effect
#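 Tetracycline-induced HEK293 T-REx cells with force-coupled D2 receptor, plated overnight at 30 C, loaded with no-wash calcium dye. After a 10 s baseline, compound was pin-added and calcium flux read kinetically for 180 s; calcium rises flagged agonists.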
# D2 PAM-2: positive allosteric modulators of human D2 dopamine receptor; P14416; HEK293 T-REx D2, calcium flux, EC20 dopamine potentiation; potentiation, % at 10 µM; actives 0.34% (n = 340,000); AID 485347;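 active = potentiation over 3 SD above the plate norm, cut at about 30% in these data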; note: 0% is about no effect
#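 Using a no-wash calcium dye in inducible, force-coupled HEK293 Trex cells expressing D2, we tracked fluorescence each second for 180 s after compound, then for 180 s after EC20 dopamine to detect augmented signalling.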
# D2 antagonist: antagonizes the human D2 dopamine receptor | actives 2% (n = 340,000) | inhibition, % at 10 µM | HEK293 TREx D2 cells, calcium flux, dopamine EC80 | AID 485344 | P14416; in the data active = inhibition above about 30%; inactive = below that, where a call was filed; note: 0% is about no effect
#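 Inhibition of EC80 dopamine-driven calcium flux, recorded kinetically, defines activity here; cells are a tetracycline-induced HEK293 T-REx line expressing force-coupled D2.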
# * marks the source's active call; other numbers are inactive results; ? = inconclusive; . = no result given.
SMILES,D2 ag-1,D2 PAM-1,D2 ag-2,D2 PAM-2,D2 antagonist
N#Cc1nc(COc2ccccc2Cl)oc1NCc1ccc(F)cc1,-1,-8,0,-5,3
O=C(Nc1ccccc1)c1nc[nH]c1C(=O)N1CCc2ccccc2C1,2,-18,0,-27,10
O=C(NCc1ccccc1F)C1CCCN(C(=O)N2CCOc3ccccc32)C1 (configuration not stated),.,.,0,-1,.
CC(C)C(C(=O)Nc1ncn[nH]1)N1C(=O)c2ccccc2C1=O (configuration not stated),-2,2,0,31*,3
CN=c1scc(-c2ccccc2F)n1/N=C/c1ccc(O)c(O)c1O,180*,173*,0,2,0
COc1ccc(NS(=O)(=O)c2cc3[nH]c(=O)c(=O)[nH]c3cc2C)cc1OC,.,.,0,-1,.
COc1ccc(CCNC(=O)Cn2nc(C)c3c(C)n(-c4ccc(C)cc4)nc3c2=O)c(OC)c1,.,.,-1,.,.
Cc1ccc(S(=O)(=O)N2C[C@H]3C(=O)C[C@@H](c4ccc(Cl)cc4)N(S(=O)(=O)c4ccccc4C)[C@H]3C[C@H]2c2ccccc2)cc1,-9,3,.,.,.
CC(C)(CN1CCN(Cc2ccccc2)CC1)NS(=O)(=O)c1ccc(Cl)cc1,-2,-27,-1,-33,44*
Cc1cc(C=O)c(C)n1-c1ccc(Cl)c(C(=O)O)c1,3,9,-1,-13,37*
Cc1ccccc1-c1cnc2c(c1)C(=O)N([C@@H](C)CO)C[C@@H](C)[C@H](CN(C)Cc1ccccc1F)O2,2,1,.,.,.
CCOc1ccc(C(=O)Nc2c3c(nn2C(C)(C)C)CSC3)cc1OCC,-4,-7,0,-7,30*
Cc1nnc(SCC(=O)NCc2ccco2)n1Cc1ccccc1,-1,-15,.,.,.
COC(=O)c1cnn(-c2ccc(C)c(C)c2)c1-n1cccc1,-3,-2,0,13,30*
Cc1cc(C)c(S(=O)(=O)Nc2ccc(-c3ccc(N4CCCCC4)nn3)cc2)c(C)c1,.,.,1,-4,.
CC(OC(=O)c1cccnc1SCc1cc(=O)n2ccccc2n1)c1ccccn1 (configuration not stated),3,-5,-1,30*,2
COc1ccc(-n2c(=S)[nH]c3sc(-c4ccccc4)cc3c2=O)c(OC)c1,-4,-8,0,-4,23
C[C@H]1CN([C@@H](C)CO)C(=O)c2cc(-c3cccc(F)c3)cnc2O[C@H]1CN(C)C(=O)c1cnccn1,-9,-3,.,.,.
C/C=C(\C)CN1CCN(c2cc(C)ccc2C)CC1,3,-20,0,11,-3
CCC(CC)NC(=O)CN1CCN(S(=O)(=O)c2ccc(Br)s2)CC1,2,50*,-1,0,-4
O=C1NN(CCO)C(=S)Nc2ccccc21,-3,-10,.,.,.
CCCCNC(=O)CCCN1C(=O)CCn2nc(-c3cccn3C)cc21,.,.,-2,0,.
O=C(O)CCC(=O)N1CCN(Cc2ccc3c(c2)OCO3)CC1,-5,0,5,7,9
Cc1cc(NC(=O)c2ccccc2Cl)no1,-4,2,0,26,13
CN(C)S(=O)(=O)c1ccc(N2CCCC2)c(C(=O)NNC(=O)COc2ccccc2Cl)c1,-2,-16,-1,3,20
SMILES,D2 ag-1,D2 PAM-1,D2 ag-2,D2 PAM-2,D2 antagonist
CCC(=O)Nc1ccccc1-c1nc2ccccc2n(C(CC)C(=O)Nc2cccc(C(C)=O)c2)c1=O (configuration not stated),.,.,-2,2,.
CCOC(=O)c1noc2nc(C)n(Cc3ccc([N+](=O)[O-])cc3)c(=O)c12,.,.,-2,3,.
N#Cc1ccccc1CSc1nnc(-c2ccccc2)o1,.,.,0,-3,.
O=S1(=O)CCC(NS(=O)(=O)c2cccc3cccnc23)C1 (configuration not stated),-1,12,-1,34*,-8
FC(F)(F)c1ccccc1/C=N/N1CCN(Cc2ccccc2)CC1,0,-21,-1,-21,30*
COc1ccc(/C=N/N2C(=O)CSC2=S)cc1Br,-2,-2,8,-4,33*
COc1ccc(CCNS(=O)(=O)c2ccc3c(c2)OCCO3)cc1OC,-1,-4,0,105*,2
CCCOc1ccc(-c2c(=O)n(O)c3ccccc3[n+]2[O-])cc1,-3,-3,1,-4,8
CCN1CCN(Cc2c(O)ccc3oc(C)c(C(=O)Nc4ccc(OC)cc4)c23)CC1,.,.,0,3,.
CSc1cccc(NC(=O)CN(C)S(=O)(=O)c2ccc3c(c2)CCCN3C(C)=O)c1,.,.,.,5,.
COc1cc(CN2CCCC(CO)(Cc3ccccc3F)C2)ccc1O (configuration not stated),-5,-5,0,-6,14
CC(=O)c1c(C)[nH]c(C(=O)CN2CCN(S(=O)(=O)c3ccccc3)CC2)c1C,2,0,2,3,-17
CC(=O)Nc1ccc(N/C=C/C(=O)c2ccco2)cc1,-3,2,0,-15,-9
Cc1c(-c2ccccc2)c(=O)oc2c(CN3CCN(C)CC3)c(O)ccc12,.,.,-1,-4,.
CCOC(=O)C1=CN(Cc2ccc(OC)cc2)C=C(C(=O)OCC)C1c1cccs1,2,1,1,-1,42*
COc1ccc(OCC(=O)N/N=C(/C)Cc2ccccc2)cc1,-5,-4,0,7,32*
O=C(Nc1ncccn1)c1ccc([N+](=O)[O-])cc1,-2,-15,.,.,.
CCC(=O)N1CCc2cc(S(=O)(=O)N3CCCC3)ccc21,-1,-3,0,-18,-23
Cc1cc(C(=O)N2CCC(C)CC2)on1,1,-4,1,10,0
CC(=O)c1ccc(N2CCN(c3ncnc4c3c(-c3ccccc3)cn4-c3ccc(Cl)cc3)CC2)cc1,.,.,.,7,.
COc1ccc(CCCNC(=O)C2(C)Cc3c(-c4cccc(C(N)=O)c4)ccnc3O2)cc1 (configuration not stated),76*,27,.,.,.
CN(C)CCNc1ncnc2oc(-c3ccccc3)c(-c3ccccc3)c12,-8,-16,0,-11,-3
Cc1cccc(CSc2ccc3nnc(CCNS(=O)(=O)c4ccccc4)n3n2)c1,.,.,-1,-5,.
C=CCn1c(SCc2ccc(C(=O)NCCO)cc2)nc2sc(C)c(C)c2c1=O,-2,3,-1,31*,1
O=C(CCN1C(=O)c2ccc([N+](=O)[O-])cc2C1=O)Nc1cccc(O)c1,?,63*,-1,5,-13
